# HTR5A ag ctr = counter-screen for OPRM1-OPRD1 agonists: human HTR5A agonism; AID 504692; activation, % at 9.3 µM; HTR5A agonist assay, luminescence, cell-based; 340,000 compounds, 0.61% hits; in the data active = activation mostly above about 9.5%, no sharp cut-off; inactive = mostly below about 7.6%;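 also: 0% = cells with vehicle only and 100% = reference agonist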
# Target sequence (P47898 whole entry, looked up): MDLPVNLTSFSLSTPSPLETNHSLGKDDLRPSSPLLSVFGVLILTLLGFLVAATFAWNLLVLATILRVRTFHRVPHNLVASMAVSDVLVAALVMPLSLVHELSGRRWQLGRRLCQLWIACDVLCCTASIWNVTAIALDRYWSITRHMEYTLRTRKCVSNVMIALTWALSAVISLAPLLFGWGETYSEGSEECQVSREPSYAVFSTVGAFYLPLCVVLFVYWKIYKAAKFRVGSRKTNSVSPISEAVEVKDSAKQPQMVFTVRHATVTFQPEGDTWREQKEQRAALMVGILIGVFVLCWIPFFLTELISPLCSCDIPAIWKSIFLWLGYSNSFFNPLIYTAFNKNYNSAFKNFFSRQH
# HTR5A inv ag = counter-screen for OPRM1-OPRD1 inverse agonists: human HTR5A inverse agonism; P47898; HTR5A cell line, luminescence; inhibition, % at 9.3 µM; 340,000 compounds, 0.083% hits; AID 504634; in the data active = inhibition mostly above about 23%, no sharp cut-off; inactive = mostly below about 18%;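 also: 0% = cells with DMSO and 100% = no-cell wells with DMSO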
# MOR-DOR ag = OPRM1-OPRD1 heterodimerization agonism; cells, luminescence; activation, % at 9.3 µM; 340,000 compounds, 0.3% hits; in the data active = activation above about 18%;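 also: 0% = vehicle-treated cells and 100% = reference agonist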
# MOR-DOR inv ag = mu-delta opioid heterodimer inverse agonism; cell-based MOR-DOR heterodimer luminescence; 340,000 compounds, 0.21% hits; inhibition, % at 9.3 µM; in the data active = inhibition above about 22%, passing the limit was not always enough;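 also: 0% = cells with DMSO and 100% = wells without cells with DMSO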
# OPRM1-D1 inv cf = OPRM1-OPRD1 heterodimer inverse agonism, confirmation. cells expressing OPRM1/OPRD1 heterodimer, luminescence. AID 504900. 580 compounds, 20% hits. shares compounds with MOR-DOR inv ag. inhibition, % at 9.3 µM; in the data active = inhibition above about 32%;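 also: 0% = cells with DMSO and 100% = wells lacking cells with DMSO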
# HTR5A inv count = inverse agonist of human HTR5A in OPRM1-OPRD1 counter-screen; HTR5A-expressing cells, luminescence, inverse agonism; inhibition, % at 9.3 µM; shares compounds with MOR-DOR inv ag; AID 504914; 580 tested, under 10 active; call rule not given here;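 also: 0% = cells with DMSO and 100% = no-cell wells with DMSO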
# Active calls of the source: *; i = inactive; nt = no result shown. An excerpt weighted towards active compounds, which were near 1.1% of everything screened.
SMILES,HTR5A ag ctr,HTR5A inv ag,MOR-DOR ag,MOR-DOR inv ag,OPRM1-D1 inv cf,HTR5A inv count
CC(=O)Oc1ccc(OC(C)=O)c(SCCCCCN2CCOCC2)c1,2.2,-9.5,-5.5,29.4*,-13.9,-3.4
CC(C)(C)c1ccc(S(=O)(=O)/N=C2\C=C(NS(=O)(=O)c3ccccc3)C(=O)c3ccccc32)cc1,-5.6,13.5,-5.8,32.1*,-24.6,-78.7
COc1ccccc1N1CCN(C(=O)c2sc3ncnc(N4CCN(c5ccccn5)CC4)c3c2C)CC1,1.0,-2.6,-0.2,0.9,nt,nt
COc1ccccc1OCC(=O)Nc1ccc(Cl)cc1,-3.1,7.4,0.1,-0.5,nt,nt
O=C(CNc1ccccc1C(=O)O)c1ccccc1,-5.5,15.7,-14.2,70.7*,-24.4,0.8
COc1ccccc1OCCCN1C(=O)C(=O)c2cccc(C)c21,-4.8,13.1,-7.7,40.7*,56.1*,3.1
CN1C(=O)C(O)(C2COC(C)(C)CC2=O)c2cc(Br)ccc21 (stereo not drawn),-6.6,7.0,-19.5,80.8*,68.9*,-5.2
CS(=O)(=O)Nc1cccc(C(=O)CC2(O)C(=O)Nc3ccc(Br)cc32)c1 (stereo not drawn),3.1,-8.1,-7.0,35.0*,4.3,2.2
Cc1ccc(-c2cc3c(nn2)-c2ccccc2C3=O)cc1,1.1,-2.9,-18.6,98.7*,-24.8,-5.1
COc1ccc(CN2C(=O)C(CC(C)C)Nc3ncnc(N4CCN(c5ccccn5)CC4)c32)cc1 (stereo not drawn),-0.6,12.8,2.5,-13.9,nt,nt
N#CC1=C2N=C(N)c3c(sc4c3CCCCC4)N2C2=C(C(=O)CCC2)C1c1ccccc1 (stereo not drawn),1.0,11.6,-0.9,5.8,nt,nt
O=C1Nc2ccccc2/C1=N/c1sc2c(c1C(=O)NCCc1ccccc1)CCCC2,2.3,-23.6,-5.8,33.5*,20.9,14.1
CCN(CC)CCn1c(O)c(N=O)c2ccccc21,0.9,-8.2,-0.2,1.3,nt,nt
COc1cccc(-c2csc(N3CCN(C(=S)Nc4ccc(Cl)cc4)CC3)n2)c1,12.2,-31.6,2.3,-13.2,nt,nt
CCCC1(C2CCCC2)NC(=O)NC1=O (stereo not drawn),5.8,-22.7,0.7,-3.5,nt,nt
CC1CCCCC1NC(=O)CN1CCN(S(=O)(=O)c2ccc(Br)s2)CC1 (stereo not drawn),1.0,-8.8,-1.6,6.2,nt,nt
S=C1NC[C@H](c2ccccc2)N1CC1CCCCC1,3.9,-25.0,6.9,-31.7,nt,nt
COc1ccc(C(C#N)=C2C=CC(=NO)C=C2)cc1,0.8,-2.0,-9.6,47.6*,-46.7,-34.9
COc1ccc(C2=NN(CN3C(=O)C(=O)c4ccccc43)C(c3ccc(OC)cc3)C2)cc1 (stereo not drawn),-8.7,27.1,-6.4,44.2*,i,0.6
CSc1nnc2c(n1)OC1(Nc3ccccc3-2)C(=O)Nc2ccccc21 (stereo not drawn),-4.8,-0.9,-10.6,53.0*,-20.8,-6.1
CCn1c(C)cs/c1=N\S(=O)(=O)c1ccccc1,6.2,-18.1,-2.2,12.8,nt,nt
Cc1ccc(N=C2C(=O)Nc3ccccc32)cc1C,-1.6,21.9,-7.8,42.9*,i,-26.2
Oc1[nH]c2ccccc2c1/C=N/N1CCCCC1,-3.3,8.9,-6.2,37.4*,26.8,-14.7
CC(SC(=S)N(C)Cc1cccs1)C(=O)O (stereo not drawn),1.1,-5.7,-1.6,11.3,nt,nt
Nn1c(SCC(=O)Nc2ccc3c(c2)OCCO3)nncc1=O,0.7,-12.0,-2.5,13.8,nt,nt
SMILES,HTR5A ag ctr,HTR5A inv ag,MOR-DOR ag,MOR-DOR inv ag,OPRM1-D1 inv cf,HTR5A inv count
O=C(O)c1ccc2nc3c(nc2c1)-c1ccccc1C3=O,11.4,21.9,-8.8,41.5*,45.8*,12.1
CCCNC(=O)c1nnsc1S(=O)(=O)c1ccc(Cl)cc1,-4.1,10.7,-5.7,32.4*,12.3,-5.2
COc1ccccc1NCC(=O)c1ccc(C)c(C)c1,-3.5,-16.7,-6.0,30.6*,-12.7,-7.4
NNc1nc(Nc2ccc([N+](=O)[O-])cc2)nc(N2CCCCCC2)n1,-3.4,16.0,-3.7,19.1,nt,nt
CCOc1ccc(C=NC23CN4CN(CN(C4)C2)C3)cc1,1.8,-25.8,2.6,-14.2,nt,nt
CC(c1ccccc1)C1CC(=O)N(c2ccc([N+](=O)[O-])cc2)C1=O (stereo not drawn),-2.9,9.8,-2.4,11.5,nt,nt
O=C(C1CCN(S(=O)(=O)c2ccccc2)CC1)N1CCc2ccccc21,7.7,-19.8,-2.1,8.4,nt,nt
CCS(=O)(=O)Nc1cccc(C(=O)CC2(O)C(=O)Nc3ccccc32)c1 (stereo not drawn),6.0,13.9,-5.1,30.9,nt,nt
Cc1ccccc1NC(=O)CSc1n[nH]c(-c2ccccn2)n1,1.0,10.1,-3.9,21.3,nt,nt
Cc1ccc(C(=O)COC(=O)CCS(=O)(=O)c2ccccc2)cc1[N+](=O)[O-],-6.0,28.1,-10.9,42.1*,-342.8,11.2
CN(c1cccc(Cl)c1)S(=O)(=O)c1cccc(C(=O)NCc2ccncc2)c1,-0.6,2.0,-1.2,6.4,nt,nt
CC(C)(C)c1ccc(NNC(=O)C2CCC2)cc1,-3.0,2.1,-6.7,34.4*,1.6,-16.8
Cc1cccc(N=C2C(=O)Nc3c(Cl)cccc32)c1,2.6,-9.7,-11.7,55.8*,26.7,6.5
CCOC(=O)c1ccc(-n2c(N)c(C(=O)NCC3CCCO3)sc2=S)cc1 (stereo not drawn),-4.3,-7.7,-6.8,34.0*,i,-31.8
O=C(N/N=C\c1c(O)ccc2ccccc12)c1ccc(O)cc1,5.6,12.8,0.1,-0.5,nt,nt
O=C(NC1CCCCC1)c1ccc([N+](=O)[O-])o1,4.4,-7.4,4.0,-25.4,nt,nt
C/C(=C\C(=S)Nc1ccccc1)Nc1ccccc1,-10.4,13.5,-6.1,31.5*,-22.4,2.3
CN(CCOc1ccc(Cl)cc1)C(=O)c1cc(S(=O)(=O)N2CCOCC2)ccc1N1CCCC1,-5.8,-14.0,-2.8,11.2,nt,nt
Cc1cc(Nc2cccc(Cl)c2Cl)n2ncnc2n1,0.8,-3.1,-1.6,8.2,nt,nt
CSc1ncccc1C(=O)OCC(=O)c1ccc[nH]1,6.6,-18.3,-1.8,7.4,nt,nt
N#CC1=C(N)OC2=C(C(=O)CCC2)C1c1cc2c(cc1Br)OCO2 (stereo not drawn),-1.5,5.6,-1.0,5.1,nt,nt
CC(C)(C)c1ccc(OCC(=O)NNC(=S)NC(=O)c2ccccc2[N+](=O)[O-])c(Br)c1,-4.5,16.4,-6.3,32.5*,17.0,4.3
NC(N)=N/N=C/c1ccccc1,2.5,19.6,-2.3,13.2,nt,nt
Cn1c(-c2ccc(F)cc2)cnc1NCc1ccccc1F,-0.2,-17.6,-7.4,37.7*,-9.6,-4.9
